Consider 7 compounds from PubChem BioAssay (Tox21).

Records with an inconclusive call do not appear. Active and inactive are the calls of the source. Unless noted, calls come from the whole dose curve.

Assay [1] in a line: qHTS assay to identify small molecule agonists of the sonic hedgehog signaling (Shh) pathway (AID 1259368).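 Note: NIH/3T3-derived 3T3Gli1-Luc cells carrying a stable Gli1-driven firefly luciferase reporter; series mostly up to about 92 µM; nearly all actives have a fitted effect of over 15% in size.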 The essentials:
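3T3Gli1-Luc (NIH/3T3 clone, stable Gli1-Luc); 4 hr pre-incubation, then cpd in DMSO 24 hr, 37 C/5% CO2; luciferase reagent 30 min RT; luminescence.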
Background: qHTS replaces the single test concentration by a dilution series.

Assay [2] is described as follows: qHTS assay to identify small molecule antagonists of the sonic hedgehog signaling (Shh) pathway (AID 1259369). Note: nearly all actives have a fitted effect of over 45% in size. Note: potency is the fitted concentration of half-maximal effect. Put shortly: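 3T3Gli1-Luc, conditioned-medium-stimulated, 24hr cpd, 37C/5% CO2; Gli1-driven firefly Luc luminescence after 30min RT with luciferase reagent. Cells plated 4hr before cpd.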
For assay [3], the target named is Estrogen receptor beta (Homo sapiens) (UniProt Q92731). Put plainly: qHTS assay to identify small molecule antagonists of the estrogen receptor beta (ER-beta) signaling pathway (AID 1259378; active = well fitted inhibition curve with a large enough effect in the signal ratio in the repeat runs, not every such curve was filed as active; the % refers to the signal ratio). Put shortly:
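ER-beta-UAS-bla HEK293T cells in 2% charcoal-stripped FBS medium treated with compound plus 1nM final 17-beta-estradiol for 16 hr at 37C. Beta-lactamase reporter read by FRET substrate fluorescence after 2 hours at room temperature.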

The nature of assay [4]: qHTS assay to identify small molecule agonists of the estrogen receptor beta (ER-beta) signaling pathway - cell viability counter screen (AID 1259380; active = well fitted curve in the direction sought with a large enough effect in the repeat runs; an effect the other way counts as inactive or inconclusive; note: nearly all actives have a fitted effect of over 30% in size; note: potency is the fitted concentration of half-maximal effect). Put shortly:
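HEK293T ER-beta-UAS-bla; 2% CS-FBS; 6 hr pre-plate, 16 hr cpd at 37C/5% CO2; LiveBLAzer read first, then CellTiter-Glo 30 min RT, luminescence.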

Assay [5] can be described thus: qHTS assay to identify small molecule antagonists of the estrogen receptor beta (ER-beta) signaling pathway - cell viability counter screen (AID 1259382; active = well fitted curve in the direction sought with a large enough effect in the repeat runs; an effect the other way counts as inactive or inconclusive; note: series mostly up to about 92 µM; nearly all actives have a fitted effect of over 55% in size). The essentials:
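Cells: ER-beta-UAS-bla HEK293T, 2,000/well, 2% CS-FBS, 6 hr settle. Cpd + E2 (1nM final), 16 hr, 37C/5% CO2. Bla FRET substrate 2 hr RT, then CellTiter-Glo 30 min RT, luminescence.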

Assay [6] has as its target Estrogen receptor (Homo sapiens) (UniProt P03372). Put plainly: qHTS assay to identify small molecule agonists of the estrogen receptor alpha (ER-alpha) signaling pathway in the presence of an antagonist (AID 1259383). Note: top concentration of the series differs between compounds; nearly all actives have a fitted effect of over 15% in size. The essentials:
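VM7Luc4E2, endog. ER-alpha + 4×ERE-luc; charcoal-stripped FBS, phenol red-free, 5 d; 24hr plating; +10.0nM ICI-182,780 (final); cpds 15 conc, 22hr, 37C/5% CO2; ONE-Glo luminescence.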

A short description of assay [7]: qHTS assay to identify small molecule agonists or antagonists of the thyroid stimulating hormone receptor (TSHR) signaling pathway - wild type cell line counter screen (AID 1259384). The essentials:
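Wild-type Hek293 cells, 800/well, 18 h at 37C, then compound with Ro20-1724 for 30 min RT. cAMP by HTRF (cAMP-d2/anti-cAMP cryptate), 1 h RT, fluorescence read. 15 concentrations, triplicates.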

The target in assay [8] is Thyrotropin receptor (Homo sapiens) (UniProt P16473). Put plainly: qHTS assay to identify small molecule antagonists of the thyroid stimulating hormone receptor (TSHR) signaling pathway (AID 1259385). Note: nearly all actives have a fitted effect of over 20% in size. The essentials:
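TSHR-HEK293 cells (800/well) plated 18 h, then compounds with Ro20-1724 and TSH at 1.5 ng/mL final, 30 min at room temperature. cAMP quantified by HTRF (cAMP-d2/anti-cAMP-cryptate, 1 h); 15 concentrations in triplicate.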

Assay [9] can be described thus: qHTS assay to identify small molecule agonists of the estrogen receptor alpha (ER-alpha) signaling pathway in the presence of an antagonist - cell viability counter screen (AID 1259386; active = well fitted curve in the direction sought with a large enough effect in the repeat runs; an effect the other way counts as inactive or inconclusive;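 note: cells exposed to compounds for 22 h at 37 °C before the viability read; nearly all actives have a fitted effect of over 30% in size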; note: potency is the fitted concentration of half-maximal effect). The essentials: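 VM7Luc4E2, stripped-serum pre-culture 5 d; 24hr plating; +ICI-182,780 10.0nM final; cpds 15 conc, 22hr, 37C/5% CO2; CellTiter-Fluor added at 21hr, fluorescence 1hr later.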

Assay [10] addresses Progesterone receptor (Homo sapiens) (UniProt P06401). Put plainly: qHTS assay to identify small molecule agonists of the progesterone receptor (PR) signaling pathway (AID 1346784). Note: nearly all actives have a fitted effect of over 30% in size. Put shortly:
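Agonist qHTS: compounds pinned onto 3,000 PR-UAS-bla HEK 293T cells per well in charcoal-stripped serum medium, 16hr at 37C, then beta-lactamase activity measured by LiveBLAzer FRET fluorescence after 2 hours at room temperature.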

For assay [11] the target is unchanged. Put plainly: qHTS assay to identify small molecule antagonists of the progesterone receptor (PR) signaling pathway (AID 1346795; active = well fitted inhibition curve with a large enough effect in the signal ratio in the repeat runs, not every such curve was filed as active; the % refers to the signal ratio). The essentials:
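Antagonist mode with agonist R5020 at 1 nM final and 16 hr incubation at 37C. Reporter was beta-lactamase driven by UAS in HEK293T (PR-UAS-bla), 2% charcoal-stripped serum; signal from LiveBLAzer FRET substrate, 2 hr at room temperature.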

Assay [12] can be described thus: qHTS assay to identify small molecule antagonists of the progesterone receptor (PR) signaling pathway - cell viability counter screen (AID 1346798; active = well fitted curve in the direction sought with a large enough effect in the repeat runs; an effect the other way counts as inactive or inconclusive; note: series mostly up to about 92 µM; nearly all actives have a fitted effect of over 50% in size). The essentials:
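Cytotoxicity read as CellTiter-Glo luminescence (30 min, room temperature) in the same wells as the beta-lactamase readout. HEK293T PR-UAS-bla cells in charcoal-stripped 2% FBS received compound and R5020, then 16 h at 37C, 5% CO2.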

The nature of assay [13]: qHTS assay to identify small molecule agonists of the progesterone receptor (PR) signaling pathway - cell viability counter screen (AID 1346799). Note: nearly all actives have a fitted effect of over 45% in size. Put shortly:
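Cytotoxicity measured by CellTiter-Glo luminescence (30 min, RT) in the same wells as the PR beta-lactamase agonist read. Those HEK293T cells had 16 h compound treatment at 37 C in 2% charcoal-stripped FBS medium.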

The nature of assay [14]: qHTS assay to identify small molecule antagonists of the TGF-beta/Smad signaling pathway - cell viability counter screen (AID 1346824; active = well fitted curve in the direction sought with a large enough effect in the repeat runs; an effect the other way counts as inactive or inconclusive; note: nearly all actives have a fitted effect of over 50% in size). The essentials:
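SBE-bla HEK 293T cells, incubated overnight, then compound plus 0.25 ng/mL TGF-beta1 (stock added) for 5 hr at 37 C. Viability was read in the same wells by CellTiter-Glo luminescence after 30 min at room temperature.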

The nature of assay [15]: qHTS assay to identify small molecule agonists of the TGF-beta/Smad signaling pathway - cell viability counter screen (AID 1346829; active = well fitted curve in the direction sought with a large enough effect in the repeat runs; an effect the other way counts as inactive or inconclusive; note: top concentration of the series differs between compounds; nearly all actives have a fitted effect of over 45% in size). The essentials: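 HEK 293T SBE-bla line, 5 hr compound exposure at 37 C, multiplexed CellTiter-Glo viability read by luminescence.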
Assay [16] in a line: qHTS assay to identify small molecule agonists of the TGF-beta/Smad signaling pathway (AID 1346859; active = well fitted activation curve with a large enough effect in the signal ratio in the repeat runs, not every such curve was filed as active; the % refers to the signal ratio; note: series mostly up to about 77 µM). The essentials: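 Fluorescence (ex 405 nm; em 460 and 530 nm) was read 2 h after LiveBLAzer FRET substrate at RT. The preceding compound treatment of overnight-plated SBE-bla HEK293T cells lasted 5 h at 37 C.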
The target of assay [17] is Thyrotropin-releasing hormone receptor (Homo sapiens) (UniProt P34981). Put plainly: qHTS assay to identify small molecule antagonists of the thyrotropin-releasing hormone receptor (TRHR) signaling pathway (AID 1346877; active = well fitted inhibition curve with a large enough effect in the repeat runs, not every such curve was filed as active; note: series mostly up to about 51 µM). The essentials:
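Intracellular calcium fluorescence, read kinetically every second over 3 min, reports TRH-evoked signalling in HEK293 cells carrying TRHR. Test compounds were added 5 min ahead of a 1 nM TRH challenge.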

A short description of assay [18]: qHTS assay to identify small molecule agonists of the androgen receptor (AR) signaling pathway in the presence of an antagonist - cell viability counter screen (AID 1259379; active = well fitted curve in the direction sought with a large enough effect in the repeat runs; an effect the other way counts as inactive or inconclusive; note: nearly all actives have a fitted effect of over 25% in size; note: potency is the fitted concentration of half-maximal effect). The essentials:
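Cells: MDA-kb2 (MMTV-luc, AR and GR elements), 3,000/well, 5 hr settle. Added: nilutamide 3.0uM final, then compounds (15 conc.). Incubation: 16 hr, 37C, no CO2. Read-out: CellTiter-Fluor, 1 hr, fluorescence.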

The target of assay [19] is Androgen receptor (Homo sapiens) (UniProt P10275). Kind of assay: qHTS assay to identify small molecule agonists of the androgen receptor (AR) signaling pathway in the presence of an antagonist (AID 1259381). Note: nearly all actives have a fitted effect of over 15% in size. The essentials: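 MDA-kb2 cells, 3,000/well, rested 5hr at 37C/0% CO2 → nilutamide 3.0uM final or buffer → compounds, 15 conc. → 16hr at 37C → ONE-Glo, 30min RT → luminescence.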

Assay [20] concerns the target Estrogen receptor beta (Homo sapiens) (UniProt Q92731). Kind of assay: qHTS assay to identify small molecule agonists of the estrogen receptor beta (ER-beta) signaling pathway (AID 1259377; active = well fitted activation curve with a large enough effect in the signal ratio in the repeat runs, not every such curve was filed as active; the % refers to the signal ratio). Put shortly:
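Ratiometric beta-lactamase FRET read-out came after 2 h substrate loading at room temperature. It followed 16 h compound treatment at 37C of GripTite HEK293T cells carrying a UAS-bla reporter, plated in 2% charcoal-stripped FBS medium.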

Chain of Androgen receptor (Homo sapiens) (P10275 whole entry, looked up): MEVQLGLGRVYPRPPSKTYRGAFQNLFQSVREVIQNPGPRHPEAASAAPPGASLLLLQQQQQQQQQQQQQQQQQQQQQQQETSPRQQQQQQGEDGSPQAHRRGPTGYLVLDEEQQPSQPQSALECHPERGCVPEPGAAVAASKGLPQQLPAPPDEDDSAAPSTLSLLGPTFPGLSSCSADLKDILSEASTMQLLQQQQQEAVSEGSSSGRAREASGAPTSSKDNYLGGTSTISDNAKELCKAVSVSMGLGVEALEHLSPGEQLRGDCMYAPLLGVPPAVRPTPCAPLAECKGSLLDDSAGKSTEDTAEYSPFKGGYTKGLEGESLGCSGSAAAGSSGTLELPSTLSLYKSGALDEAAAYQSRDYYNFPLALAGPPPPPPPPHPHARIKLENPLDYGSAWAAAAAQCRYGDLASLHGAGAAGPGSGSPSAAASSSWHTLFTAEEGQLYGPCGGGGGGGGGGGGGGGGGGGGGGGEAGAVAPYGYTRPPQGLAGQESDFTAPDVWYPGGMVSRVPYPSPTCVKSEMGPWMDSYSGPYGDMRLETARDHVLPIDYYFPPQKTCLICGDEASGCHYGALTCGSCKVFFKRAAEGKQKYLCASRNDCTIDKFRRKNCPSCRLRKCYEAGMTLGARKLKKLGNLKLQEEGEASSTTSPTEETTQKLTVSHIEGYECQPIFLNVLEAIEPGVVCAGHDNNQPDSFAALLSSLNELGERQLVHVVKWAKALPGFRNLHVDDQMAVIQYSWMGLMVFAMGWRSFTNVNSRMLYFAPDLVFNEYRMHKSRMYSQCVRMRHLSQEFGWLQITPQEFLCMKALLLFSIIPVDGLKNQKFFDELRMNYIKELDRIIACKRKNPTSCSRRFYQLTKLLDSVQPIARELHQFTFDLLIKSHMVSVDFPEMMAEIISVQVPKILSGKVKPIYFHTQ
Chain of Progesterone receptor (Homo sapiens) (P06401 whole entry, looked up): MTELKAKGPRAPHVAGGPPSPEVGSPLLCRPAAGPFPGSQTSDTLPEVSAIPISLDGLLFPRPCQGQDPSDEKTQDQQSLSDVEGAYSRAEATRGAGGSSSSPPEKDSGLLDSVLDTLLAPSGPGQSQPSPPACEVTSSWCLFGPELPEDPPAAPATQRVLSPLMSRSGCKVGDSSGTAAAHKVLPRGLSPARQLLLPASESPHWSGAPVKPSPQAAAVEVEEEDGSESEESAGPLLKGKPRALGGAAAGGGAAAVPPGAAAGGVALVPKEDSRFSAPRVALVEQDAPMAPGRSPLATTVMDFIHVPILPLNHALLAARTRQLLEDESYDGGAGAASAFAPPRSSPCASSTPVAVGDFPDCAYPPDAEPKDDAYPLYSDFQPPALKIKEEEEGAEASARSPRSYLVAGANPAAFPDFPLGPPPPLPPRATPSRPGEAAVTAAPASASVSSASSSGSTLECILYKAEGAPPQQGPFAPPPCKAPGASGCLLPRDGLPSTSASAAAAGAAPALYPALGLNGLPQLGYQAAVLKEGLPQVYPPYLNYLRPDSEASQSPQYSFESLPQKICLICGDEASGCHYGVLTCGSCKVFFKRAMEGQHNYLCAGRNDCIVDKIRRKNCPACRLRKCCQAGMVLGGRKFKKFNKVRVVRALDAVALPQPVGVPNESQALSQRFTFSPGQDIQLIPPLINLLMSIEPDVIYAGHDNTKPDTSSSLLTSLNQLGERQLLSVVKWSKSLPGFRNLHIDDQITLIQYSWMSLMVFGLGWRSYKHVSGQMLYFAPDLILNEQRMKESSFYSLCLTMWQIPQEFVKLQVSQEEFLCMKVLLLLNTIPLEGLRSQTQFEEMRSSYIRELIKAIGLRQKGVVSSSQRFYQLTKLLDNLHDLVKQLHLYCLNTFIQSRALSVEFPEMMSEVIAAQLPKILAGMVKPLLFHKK
Chain of Estrogen receptor (Homo sapiens) (P03372 whole entry, looked up): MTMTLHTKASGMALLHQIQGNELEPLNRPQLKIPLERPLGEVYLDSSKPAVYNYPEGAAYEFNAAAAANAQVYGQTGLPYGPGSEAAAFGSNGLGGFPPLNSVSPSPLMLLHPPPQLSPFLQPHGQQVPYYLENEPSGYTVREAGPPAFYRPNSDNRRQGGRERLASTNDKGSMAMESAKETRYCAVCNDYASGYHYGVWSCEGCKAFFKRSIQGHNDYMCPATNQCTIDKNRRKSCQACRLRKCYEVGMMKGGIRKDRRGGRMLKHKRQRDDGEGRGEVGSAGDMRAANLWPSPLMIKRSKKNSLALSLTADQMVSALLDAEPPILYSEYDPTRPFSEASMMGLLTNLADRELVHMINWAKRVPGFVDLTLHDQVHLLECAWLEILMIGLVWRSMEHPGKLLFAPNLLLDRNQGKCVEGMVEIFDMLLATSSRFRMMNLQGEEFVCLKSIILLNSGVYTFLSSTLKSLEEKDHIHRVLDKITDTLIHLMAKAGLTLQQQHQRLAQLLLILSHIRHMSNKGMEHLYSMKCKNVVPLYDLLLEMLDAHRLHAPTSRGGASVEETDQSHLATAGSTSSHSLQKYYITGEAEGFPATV
Chain of Estrogen receptor beta (Homo sapiens) (Q92731 whole entry, looked up): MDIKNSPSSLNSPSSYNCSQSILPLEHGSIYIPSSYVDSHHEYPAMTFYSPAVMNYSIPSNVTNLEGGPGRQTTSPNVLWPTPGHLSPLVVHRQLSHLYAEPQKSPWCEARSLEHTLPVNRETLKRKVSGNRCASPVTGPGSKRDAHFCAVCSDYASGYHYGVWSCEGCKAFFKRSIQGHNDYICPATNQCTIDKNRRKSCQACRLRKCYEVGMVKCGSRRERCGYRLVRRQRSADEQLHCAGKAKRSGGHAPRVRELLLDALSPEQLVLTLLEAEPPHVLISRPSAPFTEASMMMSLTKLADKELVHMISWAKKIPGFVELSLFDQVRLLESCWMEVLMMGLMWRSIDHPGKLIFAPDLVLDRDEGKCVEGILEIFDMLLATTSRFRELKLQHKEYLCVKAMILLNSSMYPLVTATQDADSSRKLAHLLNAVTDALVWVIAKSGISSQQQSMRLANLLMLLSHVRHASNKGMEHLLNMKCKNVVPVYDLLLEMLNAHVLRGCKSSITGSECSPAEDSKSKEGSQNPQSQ
Chain of Thyrotropin receptor (Homo sapiens) (P16473 whole entry, looked up): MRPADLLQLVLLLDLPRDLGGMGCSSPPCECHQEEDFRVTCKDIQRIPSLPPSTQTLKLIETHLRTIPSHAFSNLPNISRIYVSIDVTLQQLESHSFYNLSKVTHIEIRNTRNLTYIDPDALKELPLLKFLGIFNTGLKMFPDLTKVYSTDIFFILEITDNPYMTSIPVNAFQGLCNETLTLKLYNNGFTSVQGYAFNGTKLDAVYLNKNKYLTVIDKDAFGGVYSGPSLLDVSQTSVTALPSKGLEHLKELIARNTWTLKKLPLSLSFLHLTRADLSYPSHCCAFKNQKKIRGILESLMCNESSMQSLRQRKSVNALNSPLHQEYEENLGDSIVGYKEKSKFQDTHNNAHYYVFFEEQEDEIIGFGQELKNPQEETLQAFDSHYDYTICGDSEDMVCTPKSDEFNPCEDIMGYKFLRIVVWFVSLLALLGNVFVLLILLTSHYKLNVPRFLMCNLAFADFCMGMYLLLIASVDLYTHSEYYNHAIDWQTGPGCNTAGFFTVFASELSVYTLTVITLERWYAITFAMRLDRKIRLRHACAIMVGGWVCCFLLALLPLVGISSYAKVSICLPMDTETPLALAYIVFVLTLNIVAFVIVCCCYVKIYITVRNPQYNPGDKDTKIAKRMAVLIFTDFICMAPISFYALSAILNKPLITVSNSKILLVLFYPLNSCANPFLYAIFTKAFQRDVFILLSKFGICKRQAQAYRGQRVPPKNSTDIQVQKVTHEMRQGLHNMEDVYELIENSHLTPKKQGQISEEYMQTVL
Chain of Thyrotropin-releasing hormone receptor (Homo sapiens) (P34981 whole entry, looked up): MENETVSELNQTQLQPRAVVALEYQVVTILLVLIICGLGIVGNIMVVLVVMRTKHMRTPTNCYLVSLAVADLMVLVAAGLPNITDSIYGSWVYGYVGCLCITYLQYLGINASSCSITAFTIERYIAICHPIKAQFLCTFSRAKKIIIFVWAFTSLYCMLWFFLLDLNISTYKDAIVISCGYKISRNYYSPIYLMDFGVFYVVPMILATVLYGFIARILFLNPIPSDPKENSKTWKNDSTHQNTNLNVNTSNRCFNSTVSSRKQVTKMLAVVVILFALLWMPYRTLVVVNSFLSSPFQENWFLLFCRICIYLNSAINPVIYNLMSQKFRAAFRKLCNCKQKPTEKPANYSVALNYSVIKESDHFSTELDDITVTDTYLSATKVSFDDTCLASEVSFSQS

For `CCOc1nc(F)cc2nc(S(=O)(=O)Nc3c(Cl)cccc3Cl)nn12`, the Potency entry in assay [1], in [2], in assay [3], in assay [4], in assay [5] and in [6] was “inactive” throughout. Further, the Potency result in assay [8], in [9], in assay [10], in [11], in [12] and in assay [13] was “inactive” throughout. The Potency result in [14], in [15] and in [17] was “inactive” in each case. Also, the call in assay [7] and in assay [16] was inactive.
On to `O=S1(=O)OC(c2cc(Br)c(O)c(Br)c2)(c2cc(Br)c(O)c(Br)c2)c2ccccc21`, for which the Potency result in [1], in assay [19], in [10], in assay [11], in assay [14] and in assay [15] was “inactive” in each case. For the same compound, the Potency result in [17] is “inactive”. The Potency in assay [2] is 7.05 µM (active); in assay [18] it was 25 µM (active); in assay [4], 31.5 µM (active); in assay [9], 22.3 µM (active). For the same compound, in [16], the result was inactive.
Turning to `CC(C)(C)c1cc([N+](=O)[O-])cc([N+](=O)[O-])c1O`, the Potency result in assay [1], in assay [20], in [5], in assay [8], in [10] and in assay [15] was “inactive” throughout. For the same compound, the Potency entry in assay [17] was “inactive”. Moreover, the results for the Potency in [2], in assay [18] and in assay [9] were 6.84 µM (active), 15.3 µM (active) and 19.3 µM (active), respectively. Also, the compound was classed as inactive in assay [7] and in assay [16].
Consider `CCOP(=S)(OCC)Oc1cc(Cl)c(Br)cc1Cl`, for which the Potency entry in assay [1], in assay [2], in [20], in assay [18], in [4] and in assay [19] was “inactive” throughout. Moreover, the Potency result in assay [5], in assay [6], in [8], in [9], in [10] and in [12] was “inactive” each time. For the same compound, the Potency entry in assay [13] and in assay [15] was “inactive” each time. For the same compound, the compound was called inactive in [7] and in [16].
With `O=C1C(=O)c2cccc3cccc1c23`, the Potency entry in assay [1], in assay [3], in assay [18], in assay [5], in assay [6] and in assay [8] was “inactive” in each case. The Potency entry in [9], in assay [10], in [12], in assay [13], in [14] and in [15] was “inactive” each time. The Potency entry in assay [17] was “inactive”. For the same compound, the values for the Potency in assay [2] and in [4] were 4.32 µM (active) and 43.2 µM (active), respectively. In addition, the call in assay [7] and in [16] was inactive.
For the compound `Clc1ccc(C2(Cn3cncn3)CC(Br)CO2)c(Cl)c1` (centres undefined), the Potency entry in [1], in assay [2], in [20], in [4], in assay [5] and in assay [6] was “inactive” in each case. For the same compound, the Potency result in assay [8], in assay [14] and in assay [15] was “inactive” throughout. For the same compound, the result in [7] and in assay [16] was inactive.
On to `CCOC(=O)COc1cc(-c2nn(C)c(OC(F)F)c2Cl)c(F)cc1Cl`, for which the Potency result in [1], in assay [2], in [18], in assay [4], in [19] and in assay [5] was “inactive” throughout. The Potency entry in [9], in assay [10], in [11], in assay [13], in assay [14] and in assay [15] was “inactive” in each case. In assay [17], the Potency entry was “inactive”. Further, in assay [7], the call was inactive.
